Source: PubChem (National Center for Advancing Translational Sciences (NCATS))
This is one part of a sample in which hits are shown more often than they occur.
Pf Dd2 inh – inhibitors of Plasmodium falciparum Dd2 growth. P. falciparum Dd2 growth, SYBR Green, 72 h. Potency, µM (titrated, usually from 28.9 µM), actives largely listed as inhibitors. 120,000 tested, 4.3% active. AID 1347417; active = well fitted inhibition curve with a large enough effect; also: nearly all actives have a fitted effect of over 65% in size
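Infected erythrocytes (Dd2, 0.3% parasitemia, 2.5% hematocrit final) are added to compound in RPMI-1640/Albumax II medium, grown 72 h at 37C in low oxygen, then lysed with saponin/Triton-X containing SYBR Green and read by fluorescence.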
Large screens that a line does not name were inactive.

Cc1ccc(CN2CCC(N3CC(OCC4CC4)C34CCOCC4)CC2)s1 (stereo not drawn)	Pf Dd2 inh 10µM
O=C(CC1(O)C(=O)N(CCc2ccccc2)c2ccc(Br)cc21)c1ccccc1O (stereo not drawn)	Pf Dd2 inh 10µM
CSc1cccc(NC(=O)C2CCN(c3cnc4nccnc4c3)CC2)c1	none
O=C(CSc1ccccc1)N1CCCC2(C1)Nc1cccnc1NC2=NC1CCCC1 (stereo not drawn)	none
COc1ccc(CCc2nc3nccc(-c4ccncc4)n3n2)cc1OC	none
Cc1ccc(C(=O)NC(C(=O)N2CCCCC2)C2CCN(C(=O)c3ccc4c(c3)OCO4)CC2)cc1 (stereo not drawn)	none
COCCN(C)C[C@@H]1CN(C(=O)c2sccc2Cl)C[C@@H]1CO	none
COc1cc(Cl)c(C)cc1NC(=O)c1ccc(CN2C(=O)CCn3nc(C)cc32)cc1	none
CC(C)CCN1CC2(CCN(C(=O)C3CC34CCCC4)CC2)OC1=O (stereo not drawn)	none
CCn1ccc(C(=O)N2CCC3(CC2)CC(N2CCN(c4ccccn4)CC2)CCO3)n1 (stereo not drawn)	none
Cc1ccc(C(=O)N(C)CC2(C)CCOCC2)s1	none
Cc1ccc(C(=O)NC2CCN(c3cc(-c4cccs4)[nH]n3)C2)cc1F (stereo not drawn)	none
CCOC(=O)N1CCN(C2CCN(c3cc(CC)nc(C)n3)CC2)CC1	none
CC(C)C[C@@H](N)C(=O)N1CCC2(CC1)Nc1ccccc1NC2=O	none
COc1ccc(OCc2nc(C3CN(C(=O)c4ccc(C)nc4)C3)no2)cc1	none
O=C(N[C@H]1CCN2C(=O)c3cc(/C=C/c4ccc(O)cc4)ccc3NC(=O)[C@H]12)c1cnccn1	none
COc1ccc2cc(CN3CCCC(C#N)C3)c(-c3cccs3)nc2c1 (stereo not drawn)	none
CCn1cc(C(=O)NCc2ccc(C)cc2)c(=O)c2cc(S(=O)(=O)N3CCC(C)CC3)ccc21	none
CCn1ccc(C(=O)Nc2ccc3ncnc(N4CCCC4)c3c2)n1	none
Cc1nc2ccccc2c(=O)n1-c1ccc(NC(=O)c2ccc([N+](=O)[O-])cc2)cc1	none
CC(C)NC(=O)C[C@@H]1C[C@H]2O[C@H](CNCc3ccccc3OC(F)(F)F)[C@@H](O)[C@H]2O1	none
O=C(Cc1ccc(F)cc1)NC1CCN(c2cc(C(F)(F)F)ncn2)CC1	none
CC1CCCN(CCCNC(=O)c2cc3c(Cl)nc4ccccc4c3s2)C1 (stereo not drawn)	Pf Dd2 inh 4.5µM
O=C(CC(c1ccccc1)c1ccccc1F)N1CCSCC1 (stereo not drawn)	none
COC(=O)[C@@H]1Cc2ncn(C)c2CN1C(=O)c1ccccc1C(=O)O	none
Cc1noc(C)c1CCC(=O)N1Cc2[nH]cnc2CC1C(=O)O (stereo not drawn)	none
Cn1nccc1C(=O)N1CCC(c2cc(-c3ccccc3)n[nH]2)CC1	none
CC(C)(C)N1CC(C(=O)NCCCc2ccccc2F)CC1=O (stereo not drawn)	none
O=c1[nH]ccn1C1CCN(Cc2ccccc2C(F)(F)F)CC1	none
CCc1noc(-c2cn(C3CCN(C(=O)C(C)Oc4ccccc4)C3)nn2)n1 (stereo not drawn)	none
COc1ccc(OCC(O)CN2CCC(O)CC2)c(CN(C)Cc2csc(C)n2)c1 (stereo not drawn)	none
Cc1cccn2c(=O)cc(COc3cccc(NC(=O)Nc4cccc(Cl)c4)c3)nc12	none
C[C@H]1[C@@H]2[C@@H](O)C([C@H](C)C(=O)NCc3cccnc3)CC[C@@]2(C)CC[C@@H]1NC(=O)c1ccc(C#N)cc1 (stereo partly drawn)	none
CCOc1ccccc1CN1CCc2nc(N3CCOCC3)[nH]c(=O)c2CC1	none
CO[C@H]1[C@H](NC(=O)c2cc3ccccc3[nH]2)c2ccccc2C12CCNCC2	none
CCCN1C(=O)C(CC(=O)N2CCN(C)CC2)Sc2ncccc21 (stereo not drawn)	none
Cc1ccc(N2C(=O)CSC23C(=O)N(CC(=O)NCCc2ccccc2)c2ccccc23)cc1 (stereo not drawn)	none
COCC(=O)NC1CCC12CCN(S(=O)(=O)c1c(C)nn(C)c1C)CC2 (stereo not drawn)	none
CCOc1cc(=O)n2c(c1C(=O)Nc1ccc(C)cc1)CCCC2	none
COc1ccc2cc(C(=O)NCC(=O)N3CCCCCCNC(=O)CC3c3ccccc3)[nH]c2c1 (stereo not drawn)	Pf Dd2 inh 14.1µM
Cc1ccccc1NCc1nc2ccccc2n1CCOc1ccccc1	none
CC1(C)C(=O)Nc2ccc(S(=O)(=O)N3CCC(c4noc(-c5ccccc5)n4)C3)cc21 (stereo not drawn)	none
O=C(NCc1nnc2n1C(C(=O)N1CCOCC1)CC2)Nc1cccnc1 (stereo not drawn)	none
Cc1ccc(NC(=O)Cn2nc(Cc3ccncc3)c3ccccc3c2=O)c(Cl)c1	none
CCOC(=O)c1ccc(NC(=O)C2CCCN(c3ccc(Sc4ccc(C)cc4)nn3)C2)cc1 (stereo not drawn)	Pf Dd2 inh 5.6µM
CCC(C(=O)Nc1ccc2c(c1)CN(Cc1ccccc1OC)C(=O)C(C)O2)c1ccccc1 (stereo not drawn)	Pf Dd2 inh 2.5µM
CCn1nccc1C(=O)N1C[C@@H](F)C[C@H]1C(=O)N1CCCCC1	none
c1coc(-c2ccnc3nc(C4CCC4)nn23)c1	none
O=c1c2c3c(nn2ccn1Cc1ccccc1)CCCC3	none
O=C(CCC1CCN(S(=O)(=O)c2ccccc2)CC1)NCc1cccs1	none
CC[C@H]1CN(C(=O)Nc2cccc(OC)c2)CC[C@H]1CC(=O)O	none
NCc1ccc(-c2ccc(F)cc2)cc1	Pf Dd2 inh 10µM
COc1cc(OC)c(NC(=O)CN2C(=O)NC(c3ccc(C)cc3)C3=C2COC3=O)cc1Cl (stereo not drawn)	none
O=C1CC(c2ccccc2)N(C(=O)Cc2cccnc2)CCCCCCN1 (stereo not drawn)	none
CCC(=O)N(C1CCOCC1)C1CCN(Cc2ccc(C)o2)CC1	none
COCCCNc1ccc2nnc(-c3ccc(C)cn3)n2n1	none
Cc1cccc(N2CCN(c3nccc(-c4ccccn4)n3)CC2)n1	none
N#C/C(=C/c1ccc(Cl)cc1Cl)c1nc2ccccc2c(=O)[nH]1	none
Cc1cccc(C(=O)N[C@@H]2CN(C3CCOCC3)C[C@H]2CN(C)C)c1	none
Cc1ccc(C(=O)N2CCCC(n3cc(-c4nc(C(C)C)no4)nn3)C2)cc1 (stereo not drawn)	none
CCOC(=O)c1nc(Nc2ccc(C(=O)OC(C)C)cc2)c2ccccc2n1	Pf Dd2 inh 3.2µM
COc1ccccc1CNC(=O)c1cnn(-c2ccc(F)cc2F)c1C1CCN(C(=O)OC(C)(C)C)CC1	Pf Dd2 inh 10µM
COc1ccc(F)cc1S(=O)(=O)N1C[C@@H](C(N)=O)[C@H](C2CCN(C)CC2)C1	none
COc1cc(=O)n2c(c1C(=O)Nc1ccc(C)cc1Cl)CCCC2	none
Cc1ccc(CN2C[C@@H]3C[C@H]2C(=O)N(CC2CC2)c2ccccc2O3)cc1	Pf Dd2 inh 10µM
O=C(c1ccccc1OCC1CCCN(C2CCCC2)C1)N1CCCC1 (stereo not drawn)	none
CN(Cc1cc(F)c(F)c(F)c1)C1CCc2nn(CC3CC3)c(=O)n2CC1 (stereo not drawn)	none
Cc1ccc(CNC(=O)c2oc3ccc(S(=O)(=O)N4CCCC(C)C4)cc3c2C)cc1 (stereo not drawn)	Pf Dd2 inh 10µM
COc1ccc(NC(=O)c2sc3nc4c(cc3c2N)CCCCCC4)cc1OC	none
CCOc1ccccc1NC(=O)Cc1csc(COc2cccc(C)c2)n1	Pf Dd2 inh 11µM
O=C(COc1ccccc1)N[C@H]1CO[C@H]2[C@@H]1OC[C@@H]2n1nnnc1-c1ccc2c(c1)OCO2	none
CC(C)CN(CC(C)C)CC(O)Cn1cc(/C=C/C(=O)c2ccccc2)c2ccccc21 (stereo not drawn)	Pf Dd2 inh 2.5µM
Cc1ccc(Cl)cc1N1CCN(C(=O)CCC(=O)Nc2ccc3nc(N4CCC(C)CC4)cc(C)c3c2)CC1	Pf Dd2 inh 3.5µM
